From PubChem BioAssay AID1233 (SRMLSC, 2008)
Measured potencies and affinities stand elsewhere. Activity calls are given as the source filed them.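 The calls were made as follows: active = a dose-response curve fit returns a half-maximal inhibitory concentration, extrapolated values included; inactive = the fit returns no such concentration.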

Target: HMG-CoA reductase [Enterococcus faecalis] (UniProt Q9FD70)
Assay: inhibitors of E. faecalis class II HMGR, confirmation, biochemical, Enterococcus faecalis (AID 1233)
Conditions: purified E. faecalis HMGR, NADPH absorbance 340 nm kinetics; series mostly up to 100 µM

outcome, inactive:
O=C(c1cc([N+](=O)[O-])ccc1N1CCCCC1)N1CCc2ccccc21, Cc1ccccc1NC(=S)NCc1ccc2c(c1)cc(C)n2C, COc1ccc(C(=O)Nc2ccc(NC(=O)c3cnccn3)cn2)cc1, Cc1ccc(NC(=O)C(=O)NCc2ccc(/C=N/NC(=O)c3c(C)nc4cc(C)ccn34)o2)cc1, Cc1ncc([N+](=O)[O-])n1CC(C)O (stereo not given), Cc1nc([N+](=O)[O-])c(Br)n1CC(=O)c1cccc([N+](=O)[O-])c1, CCc1c(C#N)c(N)nc(SCC(=O)OCc2ccccc2)c1C#N, O=C(NCCOc1ccccc1Cl)C(=O)c1c[nH]c2ccccc12, Cn1c(SCC(=O)N2CCCC2=O)nnc1-c1ccccc1F, Fc1ccccc1Cn1cnc(NC(=S)NCCc2ccccc2)n1, S=C1NCCc2ccc(Cl)cc2C1c1ccccc1 (stereo not given), Cc1cnc(NC(=O)CSc2nnc(-c3ccc(Cl)cc3Cl)n2N)s1, O=C(NCc1ccccc1Cl)c1cc([N+](=O)[O-])ccc1Cl, CCOC(=O)C1(O)CC(C)=NN1C(=O)c1cccc(Br)c1 (stereo not given), Cn1c(CO)cnc1SCc1ccc(F)cc1, COCc1cc(C)n(CC(=O)OC)c(=O)c1C#N, CCOC(=O)NC(=O)CN1C(=O)NC(C)(c2ccccc2)C1=O (stereo not given), CCC1CCCCN1C(=O)CCn1ccnc1 (stereo not given), CCCCC(c1nnnn1CCOC)N1CCN(CC)CC1 (stereo not given), CN(CCC#N)C(=O)COC(=O)c1ccc(Cl)c(S(=O)(=O)N(C)c2ccccc2)c1
